The list is not random: actives were taken first. Their share in the collection is about 12%.
hDAT+cocaine: changed human dopamine transporter uptake under cocaine IC80. Q01959. actives 1.3% (n = 110,000). B-score at 10 µM. AID 449768. LLC-PK1 hDAT cells, [14C]-dopamine uptake with cocaine IC80; actives deviate in either direction;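 active = Z score or B-score, a plate-position-corrected score, falls beyond the plate's 99.7% confidence bounds, in either direction; inactive = both scores lie inside the 99.7% bounds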
PostGolgi ctrl: growth of the yeast control strain, post-Golgi counter-screen. efflux-deficient yeast background strain, growth absorbance A615, 16 h. inhibition, % at 10 µM. actives 5% (n = 98,000). AID 738
D1 allo mod: allosterically modulates the human D1 dopamine receptor. B-score at 10 µM. actives 5.9% (n = 58,000). HEK293 D1, CRE-luciferase, dopamine EC30 potentiation; actives deviate in either direction. AID 641;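 active = luminescence count or its row- and column-corrected plate score outside the 99.7% band of the plate's sample wells, on either side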
PostGolgi yeast: growth inhibition of a yeast mutant, post-Golgi transport screen; post-Golgi transport phenotypic cell assay; inhibition, % at 10 µM; actives 0.9% (n = 98,000); AID 739;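 also: yeast cells grown in 1536-well plates; yeast grown about 18 h at 30C before absorbance read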
PLAP act: activators of human placental alkaline phosphatase | purified PLAP enzyme, luminescent substrate read-out; active compounds read high | actives 1.2% (n = 96,000) | activation fold at 20 µM | AID 696; in the data active = activation fold above about 2
Cav3 T inh: human Cav3.2 channel inhibition, primary screen. Cav3.2-expressing cells, Fluo-4 calcium fluorescence FDSS; active compounds read low. B-score at 10 µM. actives 4% (n = 100,000);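 active = single-dose well whose peak fluorescence ratio is a statistical outlier from its plate by either plate-standardised score or position-corrected B-score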
Large screens that a line does not name were inactive. Rule as the data show it, unless noted: active = inhibition above about 30%; inactive = the rest.

Cn1cccc1CNC(=O)Nc1ccccc1	none (no result: D1 allo mod)
C=CCn1c(SCC(=O)N2CC(=O)Nc3ccccc32)nc2scc(-c3cccs3)c2c1=O	Cav3 T inh -7.2
CN(C)S(=O)(=O)Oc1ccsc1C(=O)Nc1cccc(Cl)c1	none (no result: D1 allo mod)
O=C(Nc1nnc(C2CC2)s1)c1ccncc1	none (no result: D1 allo mod)
CCOC(=O)C1=C(C)S/C(=C\N(C)C)C1=O	none (no result: D1 allo mod, Cav3 T inh)
Cc1cc(Br)ccc1NC(=O)CNC(=O)CSc1n[nH]c(N)n1	none
Cc1ccc(-c2cc(-c3ccccc3[N+](=O)[O-])[nH]n2)c(O)c1	PostGolgi ctrl 41.0, PLAP act 2 (no result: hDAT+cocaine, D1 allo mod, Cav3 T inh)
CC(C)C(C)NC(=O)COc1ccc(-c2ccccc2)cc1 (stereo not drawn)	PostGolgi yeast 32.0 (no result: D1 allo mod)
Cc1c(C(=O)N2CCN(CCc3ccccc3)CC2)oc2ccccc12	none
CCOc1ccc(Cn2nnc(C(=O)NCc3ccc(OC)cc3)c2N)cc1	Cav3 T inh -5.2
C=CCSc1nc2ccccc2n1C(=O)/C=C/c1ccc(OC)c(OC)c1	none (no result: D1 allo mod)
Cc1cc2c(c(=O)n1C)C(Cc1ccccc1)C(C#N)=C(N)O2 (stereo not drawn)	none
CCC(CC)C1C(C#N)=C(N)Oc2n[nH]c(C)c21 (stereo not drawn)	PLAP act 2.1
COC(=O)C1(Cc2ccc(O)cc2)OC(=O)C(O)=C1c1ccc(O)cc1 (stereo not drawn)	none (no result: PostGolgi ctrl, D1 allo mod, PostGolgi yeast, PLAP act)
Cc1ccc(NCc2nnc(SCC(=O)N3CCCCC3)n2CC2CCCO2)c(C)c1 (stereo not drawn)	none (no result: PostGolgi ctrl, PostGolgi yeast, PLAP act)
CC(C)(O)C#Cc1ccc(C(=O)NCc2ccccc2)s1	none (no result: PostGolgi ctrl, D1 allo mod, PostGolgi yeast, PLAP act)
O=C(c1ccco1)N1CCN(C(=O)c2cccn3c(=O)c4c5c(sc4nc23)CCCC5)CC1	D1 allo mod 3.8 (no result: hDAT+cocaine, PostGolgi ctrl, PostGolgi yeast, PLAP act, Cav3 T inh)
COc1cccc(C(=O)N/N=C/c2cn[nH]c2-c2ccc(OC)cc2OC)c1	PLAP act 2.2 (no result: D1 allo mod)
CCOC(=O)c1cc2c(ccn2C)n1CC(=O)N1CCC(Cc2ccccc2)CC1	none (no result: D1 allo mod)
Cc1cccc2cc(CN(Cc3ccccc3)C(=O)c3cccc(F)c3)c(Cl)nc12	none (no result: D1 allo mod)
CCOCCCNC(=O)Cc1c(C(=O)O)[nH]c2ccc(Cl)cc12	none (no result: PLAP act)
CC(=O)N1CCC2(CC1)C(C#N)=C(N)Oc1n[nH]c(CSc3ccc(C)cc3)c12	PLAP act 2
CCOC(=O)N1CCC(NC(=O)c2cc(C(=O)NCC(OC)OC)ccc2CO)CC1	none (no result: D1 allo mod)
COc1ccccc1C(CC(N)=O)c1ccco1 (stereo not drawn)	none (no result: D1 allo mod)
N#Cc1ccc(NC(=O)Nc2ccc(Cl)cc2)cc1	PostGolgi ctrl 74.4
COc1cc(OC)cc(-c2nc3ccccc3s2)c1	none (no result: D1 allo mod)
CC(C)CC(/C(O)=C(\C#N)c1nc2ccccc2[nH]1)N1C(=O)c2ccccc2C1=O (stereo not drawn)	PLAP act 2.1, Cav3 T inh -6.58
CCOc1cc(NC(=O)CC(C)C)c(OCC)cc1NC(=O)CCn1nnc2ccccc21	none (no result: D1 allo mod)
CCN(CC)S(=O)(=O)c1cccc(NC(=O)C(=O)c2c(-c3ccccc3)cc3ccccn23)c1	PostGolgi ctrl 71.8 (no result: hDAT+cocaine, D1 allo mod, Cav3 T inh)
Clc1cccc(CSc2nc3ccncc3[nH]2)c1	PLAP act 2.4 (no result: D1 allo mod)
CCC(C)[C@H](NC(=O)OC(C)(C)C)C(=O)N/N=C/C1=Cc2ccccc2OC1 (stereo partly drawn)	Cav3 T inh -5.3 (no result: D1 allo mod)
N#CC1=C(N)S[C@@H](C(=O)c2ccc(F)cc2)[C@@H]1c1cccs1	Cav3 T inh -4.7 (no result: PostGolgi ctrl, D1 allo mod, PostGolgi yeast, PLAP act)
CCn1c(=O)c2c3c(sc2n2c(=S)[nH]nc12)CCC3	Cav3 T inh 3.6 (no result: D1 allo mod)
COc1cccc(NC(=O)CSc2nnc(Cc3cccn3C)n2-c2ccc(F)cc2)c1	Cav3 T inh -5
CC1CN(Cc2cc(=O)[nH]c(C3CC3)n2)CC(C)O1 (stereo not drawn)	hDAT+cocaine -6.8 (no result: D1 allo mod)
COc1cccc(NS(=O)(=O)c2c(C)cc(C)cc2C)c1	PostGolgi ctrl 32
c1ccc(-c2csc(Nc3nc(N4CCOCC4)nc(N4CCOCC4)n3)n2)cc1	none
C=C(C)Cn1c(Sc2nc3ccccc3[nH]2)nc2c1c(=O)[nH]c(=O)n2C	PLAP act 2.1
O=C(CN(Cc1ccccc1)S(=O)(=O)c1ccc(F)cc1)NCCC1=CCCCC1	none (no result: D1 allo mod)
CCCCOC(=O)c1c(C)oc2ccc(NS(=O)(=O)c3ccc4c5c(cccc35)C(=O)N4)cc12	Cav3 T inh -5.8 (no result: D1 allo mod)
CC(C)COc1ccc(CNC(=S)N/N=C/c2ccc([N+](=O)[O-])cc2)cc1	none (no result: D1 allo mod)
O=C(c1cc(-c2cccnc2)nc2ccc(Br)cc12)N1CCC2(CC1)OCCO2	none (no result: hDAT+cocaine, PostGolgi ctrl, PostGolgi yeast, PLAP act, Cav3 T inh)
COc1ccc(-n2c(SCC(=O)Nc3ccc4c(c3)OCO4)nc3ccccc3c2=O)cc1	PostGolgi ctrl 54.0
